This note sets out measurements from PubChem BioAssay AID493199 (National Center for Advancing Translational Sciences (NCATS), 2011).

The structures appear in SMILES notation. The list shows a part of the results. Records with an inconclusive call do not appear. Activity calls are given as the source filed them. The call rests on the fitted dose curve; in most records, active means well fitted inhibition curve with a large enough effect; inconclusive means small, poorly fitted or top-dose-only effect, or effect the other way; inactive means no such curve, though single readings can be large or run the other way.

The experiment deals with Muscleblind-like protein 1 (Homo sapiens) (UniProt Q9NR56). Put plainly: qHTS Assay for Inhibitors of MBNL1-poly(CUG) RNA binding: Initial hit validation from the primary screen. The note with it: TR-FRET MBNL1-His / biotin-(CUG)12 binding, 60 min. An excerpt: NIH Chemical Genomics Center [NCGC] NIH Molecular Libraries Probe Production Centers Network [MLPCN] MLPCN Grant: R03 MH087421-01 Assay Submitter (PI): Charles Thornton NCGC Assay Overview: Expanded CTG repeats in the 3' untranslated region of the DM protein kinase (DMPK) gene causes type I myotonic dystrophy (DM1). DM1 is a multi-systemic disease with a prevalence of 1/7000. Clinical features include myotonia, progressive muscle weakness and wasting, cardiac arrhythmia, insulin resistance, hypersomnolence, cataracts, and other symptoms. The pathogenic effect of expanded CTG repeats stems from deleterious effects of the mutant transcript. CUGexp mRNA accumulates in nuclear foci and sequesters proteins of the muscleblind family, of which MBNL1 is the most common family member in skeletal muscles. The binding interaction between MBNL1 and CUGexp tracts leads to deregulation of alternative splicing and is therefore a key molecular step in the pathogenesis of DM1. To target this binding interaction, we optimized a protein-RNA binding assay in 1536-well format for identification of small molecule inhibitors of biotinylated (CUG)12 and his-tagged MBNL1 binding. Protein-RNA complex of MBNL1-His and Biotin-(CUG)12 captures the detection reagents terbium-labeled anti-His antibody and streptavidin conjugated XL665. This brings the terbium label within close proximity to XL665 to allow time-resolved fluorescence resonance energy transfer (TR-FRET). Inhibitors of MBNL1-(CUG)12 binding will disrupt TR-FRET. This deposition presents the initial confirmation of hits from the primary screen in the same assay.
Muscleblind-like protein 1 (Homo sapiens), sequence (Q9NR56 whole entry, looked up): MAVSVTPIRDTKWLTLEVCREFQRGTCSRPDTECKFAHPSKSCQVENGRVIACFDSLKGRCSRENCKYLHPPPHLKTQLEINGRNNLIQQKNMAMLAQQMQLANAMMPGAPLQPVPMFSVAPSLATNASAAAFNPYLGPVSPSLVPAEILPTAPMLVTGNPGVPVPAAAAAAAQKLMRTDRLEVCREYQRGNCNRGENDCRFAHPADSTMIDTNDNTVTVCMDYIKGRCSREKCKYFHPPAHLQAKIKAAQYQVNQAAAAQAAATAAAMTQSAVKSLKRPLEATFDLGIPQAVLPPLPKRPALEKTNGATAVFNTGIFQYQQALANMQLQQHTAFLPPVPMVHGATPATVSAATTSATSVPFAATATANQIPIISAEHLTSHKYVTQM
NCGC Assay Protocol Summary: This is a TR-FRET binding assay with MBNL1-His and Biotin-(CUG)12 RNA. The assay uses a ratiometric measurement. […] (3) Add 1 ul of terbium labeled anti-His antibody (0.055 ng/ul final concentration) (4) Add 1 ul of streptavidin-XL665 (5 nM final concentration) (5) Incubate 60 min at room temperature (6) Detect the assay plate in a EnVision plate reader (PerkinElmer) with Ex=340 nm, Em1=665 nm and Em2=545 nm. […]
A general note: In qHTS, concentration-response curves come from the screen itself.
As for `COc1ccc(Cc2n[nH]c(=S)n2NC(=O)Nc2ccc(C)cc2)cc1`, the Potency was 20.6 µM (active).

Consider `CCOC(=O)c1c(C)[nH]c2c1-c1ccccc1C(=O)C2=O`, for which the Potency is 3.26 µM (active). Take `COc1cccc(NC(=O)Cn2cnc3sc(C)c(S(=O)(=O)N4CCN(C)CC4)c3c2=O)c1`: the Potency was 16.3 µM (active).
